The source of these data is PubChem BioAssay AID1697 (The Scripps Research Institute Molecular Screening Center, 2009).

The list shows a part of the results. A number with no mark means an inactive call. Activity calls are given as the source filed them.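 Rule for the calls: active = percent activation above the mean of DMSO-only control wells plus 3 SD of those wells (cut at about 18% in these data); inactive = the rest.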

In the assay the target is Neuropeptide Y receptor type 1 (Homo sapiens) (UniProt P25929). Briefly: NPY-Y1 direct agonists without NPY, confirmation, counter-screen for NPY-Y1 potentiator project, cell-based, fluorescence (AID 1697).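 Note: cells challenged with isoproterenol plus Ro 20-1724 with no NPY in test wells; Y1 agonism lowers isoproterenol-driven cAMP and reduces probe fluorescence.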 Conditions: HEK293 Y1-CNGC, membrane potential fluorescence, agonist mode; at 3.6 µM; hits give high values.
Neuropeptide Y receptor type 1 (Homo sapiens), sequence (P25929 whole entry, looked up): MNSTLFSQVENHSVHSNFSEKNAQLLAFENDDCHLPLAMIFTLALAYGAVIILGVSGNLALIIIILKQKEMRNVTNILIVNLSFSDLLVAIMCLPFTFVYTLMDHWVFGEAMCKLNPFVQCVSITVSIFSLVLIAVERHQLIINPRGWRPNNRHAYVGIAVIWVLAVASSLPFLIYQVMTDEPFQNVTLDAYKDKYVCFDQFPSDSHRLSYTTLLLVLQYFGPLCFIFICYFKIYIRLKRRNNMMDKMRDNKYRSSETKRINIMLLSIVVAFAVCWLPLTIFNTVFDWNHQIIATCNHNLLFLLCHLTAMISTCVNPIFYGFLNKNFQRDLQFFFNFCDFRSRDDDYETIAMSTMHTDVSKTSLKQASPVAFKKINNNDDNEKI
For `CC1=C/C(=N\OS(=O)(=O)c2ccccc2)C=CC1=O`, the activation was 14.2%. Regarding `CN1C(=O)c2ccccc2C(C(=O)NCCCN2CCCC2)C1c1c[nH]c2ccccc12` (stereo unspecified), the activation was -3%. Turning to `O=[N+]([O-])c1cc(Cl)cc(/C=N/NC(=S)Nc2cc(S(=O)(=O)N3CCOCC3)ccc2Cl)c1O`, the activation was 77% (active). In the case of `CC(=O)c1ccc(NC(=O)C2CC(=O)Nc3nc4ccccc4n32)cc1` (stereo unspecified), the activation was 38% (active). As for `CSc1nc(-c2ccco2)nn1C(=O)c1ccccc1Cl`, the activation was 28.5% (active). As to `O=C1/C(=C/c2coc3ccc(O)cc3c2=O)SC(=S)N1c1ccccc1`, the activation was 16.8%. For the compound `CCn1c2ccccc2c2cc(NC(=O)Nc3ccc([N+](=O)[O-])cc3C)ccc21`, the activation was 11.8%. Take `COCCn1nnnc1C(c1ccccc1Cl)N1CCN(c2ccccc2OC)CC1` (stereo unspecified): the activation was -0.37%. On to `N#Cc1ccc(C(=O)Nc2nc(-c3cccs3)c(C(=O)C(F)(F)F)s2)cc1`, for which the activation is -33.9%. As for `COC(=O)c1sc(-c2ccc(C(C)(C)C)cc2)cc1NC(=O)/C=C/C(=O)O`, the activation is 26.9% (active). For the compound `Cc1ccccc1NCC(=O)N/N=C\c1ccc([N+](=O)[O-])s1`, the activation was 40% (active).

On to `O=C(Nc1ccc2c(c1)CCC2)c1cccc(S(=O)(=O)Nc2ccccc2Cl)c1`, for which the activation is 3.19%. Consider `Cc1cccc(OCC(O)CN2CCN(CCN3C(=O)c4cccc5cccc(c45)C3=O)CC2)c1C` (stereo unspecified), for which the activation is 45.1% (active). For the compound `O=C(Nc1ccccc1C(F)(F)F)c1cc(-c2ccc(O)cc2)on1`, the activation was 9.5%. For `O=C(c1cccs1)N1CCN(C(=O)N2CCOCC2)CC1`, the activation is -8.38%.

For `COC(=O)c1ccc(NC(=O)CN(c2ccc(C)cc2)S(=O)(=O)c2c(C)n[nH]c2C)cc1`, the activation is 45.3% (active).
